This note sets out measurements from ChEMBL document CHEMBL3988442, “University of Dundee, Small-Polar-MMV Screening Library” (2021).

Among all 48,000 compounds or so, about 13,000 (27%) showed an effect of 50% or more. This is one part of the list.

This test concerns Wolbachia pipientis. In words: Anti-Wolbachia Cell-Based Screen. On the set-up: scale not given: in the data most compounds retested in dose-response had high values. The conditions noted are these: 5 µM. Format: functional.
On to `CCCc1ccc(S(=O)(=O)NCCNC(=O)c2ccoc2)cc1`, for which the “Percent Effect” value is -13.27%.

Consider `COC(=O)c1oc(CNC(C)(C)c2ccc3c(c2)OCCO3)cc1C`, for which the “Percent Effect” value worked out at -6.562%. Take `CN1CC(=O)N(c2cccc(F)c2)CC12CCN(CCO)C2.O=C(O)C(F)(F)F.O=C(O)C(F)(F)F` (configuration not stated): the “Percent Effect” value is given as 1.497%. For `COc1ccc(C(=O)NCc2ccon2)cc1F` the value was -47.25%; for `CC(NC(=O)NCCc1ccc(Cl)s1)c1ccccn1` (configuration not stated), 158%.

Consider `O=C1NCCN2CCN(Cc3ccc(Cl)c(Cl)c3)CC12` (configuration not stated), for which the “Percent Effect” value is -5.038%. With `CS(=O)(=O)CCc1ncnn1-c1ccc(F)c(Cl)c1`, the “Percent Effect” value was -1.677%. The value for `O=C(c1ccc2cccc(F)c2n1)N1CCN(CCn2cccc2)CC1` was 4.444%; that for `CCOc1ccc(CN2CCN(C(=O)c3cc(C4CC4)[nH]n3)CC2)cc1` was 100.1%; that for `CCCNC(=O)c1nc2c(o1)CN(C(=O)CN(C)C)C2` was 2.652%. Regarding `COC(=O)c1ccc(NC(=O)CN2CCCCC2C2OCCO2)cc1` (configuration not stated), the “Percent Effect” value is recorded as -2.306%. For `Cn1ccnc1CN1CCOCC(Cc2ccccn2)C1` (configuration not stated) the value was -4.289%; for `CN(C)C(=O)Cc1ccc(-c2cccc3c2CCNC3)cc1`, 105%; for `Cc1cc(C)cc(C(C(=O)O)N(C)CCCN2CCOCC2)c1` (configuration not stated), 10.88%.

For `CCCC(=O)N1CCC(C(=O)NCCNc2ncccn2)CC1`, the “Percent Effect” value turned out to be 97.7%. For `CCn1ccnc1CN1CCCN(C(=O)c2cncnc2C)CC1` the value was -6.711%; for `Cc1ccc(S(=O)(=O)Nc2ccc(-n3nnn(C)c3=O)cc2)cc1`, 8.508%.

`Cc1cc(C)n(CC2CCCCN2CC(=O)Nc2ccncc2)n1` (configuration not stated): the “Percent Effect” value was 9.261%. The value for `CCN(Cc1ccc(Cl)s1)S(=O)(=O)CC` was -12.66%. The value for `Cc1noc(C)c1CNc1ccc2nc(C3CC3)sc2c1` was -3.579%; that for `O=C1CCOC[C@]2(CN(Cc3ccccc3)C[C@H]2c2cccnc2)N1` was 97.51%. The value for `CC(C)[C@@H]1CN(CCCOc2ccc(F)cc2)C[C@H]1NS(C)(=O)=O` was 10.36%; that for `CC(C)N(C)Cc1cnc2n1CCN(Cc1cccc(C#N)c1)C2` was 113.4%; that for `CCN(C)c1ccc(CNS(=O)(=O)CC2CCCO2)cc1F` (configuration not stated) was -7.103%.

Regarding `O=C1CCC2(CCN(Cc3cc(F)ccc3Cl)CC2)CN1C1CCCC1`, the “Percent Effect” value was -0.02537%. The value for `CN(C(=O)Cc1ccc(NC(=O)NC2CC2)cc1)c1ccccc1` was 5.932%.

With `COc1nn(C)cc1C(=O)NCC(=O)Nc1cccnc1`, the “Percent Effect” value was 5.398%. The value for `O=C(NCCCO)Nc1cccc(C[S+]([O-])c2ccccc2)c1` (configuration not stated) was 2.569%; that for `c1ncn(CC2CN(CCCOc3ccc4c(c3)OCO4)CCO2)n1` (configuration not stated) was 97.52%; that for `CCn1nnnc1-c1cccc(NC(N)=O)c1` was 11.47%. The value for `CSc1nnc(CC2CCN(C(=O)CCc3cccnc3)CC2)n1C` was -9.622%. For `Cc1cccc(S(=O)(=O)N2C[C@@H]3C[C@@H](c4nc(C)no4)O[C@@H]3C2)c1` the value was 113.1%.

`CCCS(=O)(=O)N1CCC2(CC1)CC(=O)N(Cc1cc(F)cc(F)c1)C2`: the “Percent Effect” value was 128.2%. The value for `COCCN1CCC(CNCc2c[nH]nc2C(C)(C)C)CC1` was 88.21%; that for `COCCC(=O)N1CCc2c(CNc3ncccn3)cncc2C1.Cl` was -6.28%. The value for `c1cc(CNCc2ccnc(N3CCCCC3)c2)c2c(c1)OCCCO2` was -27.55%; that for `Cc1ccc(NCc2cn3c(n2)CN(Cc2ccoc2)CC3)nn1.O=C(O)C(F)(F)F.O=C(O)C(F)(F)F` was 8.385%; that for `COCCOc1ccc(CNc2nc3ccccc3nc2N)cn1` was 162.2%.

As to `O=C(O)C(F)(F)F.O=C(c1ccsc1)N1CCO[C@@H]2CN(Cc3nccs3)C[C@@H]2C1`, the “Percent Effect” value was determined as 102%. For `CN(C)c1cnn(CC(=O)N2CCN(Cc3cccs3)CC2)c(=O)c1` the value was 2.186%; for `N#Cc1cc(S(N)(=O)=O)ccc1NC1CCc2cc(Cl)ccc21` (configuration not stated), -7.649%; for `CN(C)C(=O)Cn1ccc2cc(NC(=O)N3CCOCC3)ccc21`, -7.307%.

Take `Cc1ncc2c(n1)CN(CC(=O)Nc1nnc(C)s1)CC2`: the “Percent Effect” value is listed as 120.8%. For `CC1(C)COCCN1C(=O)CCc1nc(-c2ccccn2)no1` the value was -0.8567%; for `Cc1ccc(CN(Cc2cccnc2)C2CC(C)(C)NC(C)(C)C2)s1.O=C(O)CC(O)(CC(=O)O)C(=O)O`, 9.465%. The value for `O=C(CCc1ccsc1)Nc1cnccc1O` was 9.927%.

On to `Cc1nc(CN(C)Cc2cnc(N3CCOCC3)s2)no1`, for which the “Percent Effect” value came to 89.45%.

With `Cc1ccc(C)c(C(O)CN(C)Cc2nnc3ccccn23)c1` (configuration not stated), the “Percent Effect” value is reported as -3.237%. For `O=C(NCc1cccnc1)[C@H]1CC[C@@H]2[C@@H](CCN2c2ncccn2)O1.O=C(O)C(F)(F)F.O=C(O)C(F)(F)F` the value was -7.451%; for `CN(C)CCN1C(=O)CCCC12CCCN(C(=O)c1ccncc1)C2.O=C(O)C(F)(F)F.O=C(O)C(F)(F)F` (configuration not stated), 106.1%; for `CC(C)n1nc(CN2CCCC2)c2c1CN(CC1CC1)CC2.O=C(O)C(F)(F)F.O=C(O)C(F)(F)F`, 114.1%. On to `COCCCN1CC2(CCC1=O)CCN(Cc1cc(C)no1)CC2`, for which the “Percent Effect” value is on record as -12.58%. For `CCc1ccc(CN2CCCC(CO)(CCOC)C2)cc1` (configuration not stated) the value was -6.434%; for `COCCCn1ccc(NC2CCOCC2)n1`, 12.54%; for `CN(C)S(=O)(=O)N(C)C(c1cccnc1)c1ccc(F)c(F)c1` (configuration not stated), 6.924%. For `O=C(c1ccc(Cl)s1)N1CCC2(CNS(=O)(=O)c3cnccc3O2)C1` (configuration not stated) the value was 130.4%; for `CC(=O)NC(C)CC(=O)NCc1cccnc1Oc1ccccc1C` (configuration not stated), -2.321%.

As for `CN(Cc1cc(Br)cn1C)C(=O)c1cscn1`, the “Percent Effect” value is recorded as 4.085%.

Take `Cn1cc(C2CC(=O)NC23CCN(Cc2ccncc2)CC3)cn1.O=C(O)C(F)(F)F.O=C(O)C(F)(F)F` (configuration not stated): the “Percent Effect” value is on record as 100.3%.

For the compound `CC(Sc1nnnn1C1CCOCC1)C(=O)NC1CCCCC1` (configuration not stated), the “Percent Effect” value was -2.14%.

On to `Cc1nn(C)cc1CN1CCCCCC1c1ccccc1Cl` (configuration not stated), for which the “Percent Effect” value was found to be 134.4%. The value for `COC1CN(C(=O)CC(C)(C)C)CCC(=O)N(C)c2ccccc21` (configuration not stated) was 105.9%.
